Measurements: PubChem BioAssay (NCI)
Compounds without any hit were thinned out: in the full panel of roughly 83,000, 20% have a hit.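 Percent growth is the endpoint: 0 to 100 indicates growth inhibition (40 means 60% inhibition), 0 means no net growth, and negative values indicate cell death.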 The source made the active and inactive calls. Rule for the calls: active = growth percent below 10; inactive = the rest.

How the values were obtained:
Assay in all cases: NCI-60 one-dose screen, 48 h (100 = growth as untreated, 0 = no growth, -100 = all killed)
Conditions in all cases: 10 µM unless noted
[1] = test system: HCT-15 colon
[2] = test system: HT29 colon
[3] = test system: SNB-75 CNS
[4] = test system: SNB-19 CNS
[5] = test system: U251 CNS
[6] = test system: PC-3 prostate
[7] = test system: SK-MEL-5 melanoma
[8] = test system: UACC-62 melanoma
[9] = test system: LOX IMVI melanoma
[10] = test system: SK-MEL-28 melanoma
[11] = test system: SK-MEL-2 melanoma
[12] = test system: EKVX NSCLC
[13] = test system: SN12C renal
[14] = test system: UO-31 renal
[15] = test system: TK-10 renal
[16] = test system: ACHN renal
[17] = test system: CAKI-1 renal
[18] = test system: CCRF-CEM leukemia
[19] = test system: MOLT-4 leukemia
[20] = test system: A498 renal

Measured: growth

O=C1NC(=S)NC(=O)C1=Cc1cccc(C=C2C(=O)NC(=S)NC2=O)c1
inactive: [1] 105% | [2] 104% | [3] 98.9% | [4] 98.9% | [5] 114% | [6] 104% | [7] 100% | [8] 101% | [9] 102% | [10] 110% | [11] 108% | [12] 99.9% | [13] 95.3% | [14] 91% | [15] 104% | [16] 113% | [17] 93.9% | [18] 99.3% | [19] 102%

CN(C)C(C(N)=O)c1ccc(Cl)cc1 (centres undefined)
inactive: [1] 108% | [2] 104% | [3] 93.6% | [4] 99.9% | [5] 93.4% | [6] 95.1% | [7] 101% | [8] 90.8% | [9] 95.7% | [10] 101% | [11] 102% | [12] 97.8% | [13] 103% | [14] 94.2% | [15] 92.2% | [16] 95.2% | [17] 93.4% | [18] 115% | [19] 95.5%

CCCCCCCCN1C(=O)/C(=c2\sc3n(c2=O)C2C(NN=3)N(CC)C(=O)N2CC)c2ccccc21 (centres undefined)
active: [3] -13%
inactive: [1] 93.2% | [2] 100% | [4] 45.7% | [5] 46.2% | [6] 81.7% | [7] 96.9% | [8] 76.3% | [9] 81.9% | [10] 88.3% | [11] 86.8% | [12] 73.9% | [13] 86.1% | [14] 66.8% | [15] 110% | [16] 73.8% | [17] 49.3% | [19] 101%

O=C(NNc1nc(Cl)nc(N2CCN(C(c3ccccc3)c3ccccc3)CC2)n1)c1ccccc1
inactive: [4] 32.4% | [5] 27.3% | [7] 79.4% | [12] 64% | [14] 68.9% | [15] 126%
active: [1] -60.1% | [2] -78.9% | [3] -26.3% | [6] -46.9% | [8] 3.38% | [9] -88.7% | [10] -6.33% | [11] -27% | [13] -24.2% | [16] -39% | [17] -51.9% | [18] -25.1% | [19] -39.2%

CS(=O)(=O)OCCN(CCOS(C)(=O)=O)c1ccc(/C=N/Nc2ccc([N+](=O)[O-])cc2[N+](=O)[O-])cc1
inactive: [1] 100% | [2] 85.9% | [3] 77.2% | [4] 82.7% | [5] 76% | [6] 67.3% | [7] 89.2% | [8] 78% | [9] 63.5% | [10] 95.7% | [11] 118% | [12] 81.7% | [13] 77.6% | [14] 88.9% | [15] 112% | [16] 84.6% | [17] 70.4% | [18] 55.5% | [19] 88.4%

NC(=S)N/N=C(\c1ccc(Cl)cc1)C1CC1
inactive: [1] 84.3% | [2] 50.6% | [3] 83.7% | [4] 104% | [5] 92.1% | [6] 77.9% | [7] 89.1% | [8] 87.3% | [9] 94.2% | [10] 98.7% | [11] 106% | [12] 69.8% | [13] 83% | [14] 58.7% | [15] 102% | [16] 88.4% | [17] 81.1% | [18] 63.2% | [19] 46.9%

N#Cc1ccc(-c2ccc3c(c2)NC(=O)/C3=C\c2ccc[nH]2)cc1
inactive: [1] 58.3% | [2] 103% | [3] 57% | [4] 99.3% | [5] 103% | [6] 84.7% | [7] 85.4% | [8] 88.4% | [9] 97.5% | [10] 107% | [11] 89.3% | [12] 26.5% | [13] 95.8% | [14] 72% | [15] 54.4% | [16] 101% | [17] 82.4% | [18] 103% | [19] 109%

COc1ccc2c(c1)OC13Oc4cc(OC)ccc4C=C1CCCC3=C2
inactive: [1] 12.8% | [3] 74.6% | [4] 54.7% | [5] 35% | [6] 23.6% | [7] 40.3% | [8] 14.8% | [10] 63% | [11] 15.7% | [12] 39.7% | [13] 44.1% | [14] 36.3% | [15] 47% | [16] 25.3% | [20] 69.8%
active: [2] 8.16% | [9] -32.1% | [18] 5.97% | [19] -3.56%

C=C(C)[C@@H]1CC[C@]2(C(=O)N3CCN(C)CC3)CC[C@]3(C)[C@H](CC[C@@H]4[C@@]5(C)CCC(=O)C(C)(C)[C@@H]5CC[C@]43C)[C@@H]12
inactive: [1] 61.7% | [2] 39.2% | [3] 85.2% | [4] 81.5% | [5] 69.7% | [6] 54.7% | [7] 92.1% | [8] 99.5% | [9] 92.5% | [10] 92.7% | [11] 92.1% | [12] 96.3% | [13] 75.7% | [14] 66.7% | [15] 102% | [16] 77.4% | [17] 93.5% | [19] 51.6%

CN1C(=O)N(C)C2NC(N/N=C/c3ccccc3)=NC21 (centres undefined)
inactive: [1] 103% | [2] 111% | [3] 76.3% | [4] 102% | [5] 101% | [6] 95.6% | [7] 102% | [8] 100% | [9] 96.5% | [10] 102% | [11] 108% | [12] 98.7% | [13] 98.5% | [14] 92.7% | [15] 100% | [16] 102% | [17] 88.8% | [19] 103%

Cc1nccc2c3ccc(OCc4cn(-c5ccc(Cl)cc5)nn4)cc3n(CCCc3ccccc3)c12
active: [3] -45.1% | [8] -62% | [9] 0.291% | [10] -34.3% | [13] 6.96% | [14] -87.1% | [15] -16.1% | [16] -20.4% | [18] 2.43%
inactive: [1] 45.7% | [2] 11.1% | [4] 63% | [5] 25.3% | [6] 16.3% | [7] 68.3% | [11] 90.8% | [12] 66.3% | [20] 87.5% | [19] 18.2%

C#Cc1cccc(NC(=O)Nc2cccc(N=C=S)c2)c1
inactive: [1] 105% [8.25 µM] | [2] 113% [8.25 µM] | [3] 89.3% [8.25 µM] | [4] 96.6% [8.25 µM] | [5] 96.9% [8.25 µM] | [6] 94.6% [8.25 µM] | [7] 95.7% [8.25 µM] | [8] 89.4% [8.25 µM] | [9] 102% [8.25 µM] | [10] 103% [8.25 µM] | [11] 109% [8.25 µM] | [12] 99.7% [8.25 µM] | [13] 97.6% [8.25 µM] | [14] 87.7% [8.25 µM] | [15] 119% [8.25 µM] | [17] 94.7% [8.25 µM] | [20] 85% [8.25 µM] | [18] 96.1% [8.25 µM] | [19] 97.8% [8.25 µM]

Clc1nc(Cl)c2ncn(CCOCCn3cnc4c(Cl)nc(Cl)nc43)c2n1
active: [1] -78.7% | [2] -60.5% | [3] -92.3% | [4] -89.3% | [5] -72.3% | [6] -93.4% | [7] -91.5% | [8] -95.9% | [9] -83.2% | [10] -95.7% | [11] -76.8% | [12] -91.1% | [13] -83.6% | [14] -95.4% | [15] -86% | [17] -94.6% | [20] -92.4% | [18] -45.2% | [19] -68.9%

C1=C2CNCC3=Cc4ccc5ccccc5c4OC23Oc2c1ccc1ccccc21
inactive: [1] 21.7% | [2] 19.1% | [3] 34.5% | [4] 59.6% | [5] 38.9% | [6] 39.1% | [7] 35.6% | [8] 25.6% | [9] 18.9% | [10] 46.7% | [11] 51.9% | [12] 66.4% | [13] 63.2% | [14] 36.3% | [15] 89.7% | [17] 31.1% | [18] 43.3% | [19] 45.8%

COc1ccc2c(/C=C3/C(=O)NC(=S)NC3C)cc(=O)oc2c1 (centres undefined)
inactive: [1] 103% | [2] 88.8% | [3] 87.3% | [4] 102% | [5] 94.2% | [6] 78.6% | [7] 99.4% | [8] 96.8% | [9] 95.3% | [10] 109% | [11] 86.8% | [12] 101% | [13] 97.7% | [14] 88.3% | [15] 93.5% | [16] 108% | [18] 93.2% | [19] 90.5%

Nc1ccccc1NC(=O)c1ccc(CN2CCC/C(=C\c3cccc(Cl)c3)C2=O)cc1
inactive: [1] 15.4% | [3] 16.5% | [4] 24.3% | [5] 13.7% | [6] 17.7% | [8] 27.1% | [10] 48.2% | [11] 11.1% | [12] 20.4% | [14] 22.6%
active: [2] 1.41% | [7] -41.9% | [9] 9.7% | [13] 5.8% | [15] 4.89% | [16] 5.98% | [20] -11% | [18] 4.02% | [19] 1.63%
